Laboratory results published in PubChem BioAssay (NCI).
The panel holds about 83,000 compounds, 20% with a hit somewhere; the sample as a whole holds those more often.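 Negative percent growth values reflect cell death: -40 means 40% of the cells present at the start died, and -100 means all died.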 A number with no mark means an inactive call. The source made the active and inactive calls. The calls were made as follows: active = growth percent below 10; inactive = the rest.

Tested on: HL-60(TB) leukemia
Test: NCI-60 one-dose screen, 48 h (100 = growth as untreated, 0 = no growth, -100 = all killed)
Conditions: 10 µM unless noted

SMILES | growth
CC[C@H](Nc1nc(N)nc(C2CC2)c1C#N)c1nc2cccc(NCc3ccc(C(=O)NO)cc3)c2c(=O)n1-c1ccccc1 | -19.3% (active)
COc1cc(-c2ccc(NC(=O)NC3CC3)c(OC)c2)ccc1NC(=O)NC1CC1 | 43.6%
O=c1oc2cc(OS(=O)(=O)C3CC3)ccc2c2c1CCCCCC2 | 80.1%
c1ccc(CCn2cccc2)nc1 | 1.63% (active)
COc1ccc(C(=NN=C(N)N)c2ccc(OC)cc2)cc1 | 15.5%
Nc1cc(Br)c(-c2nn3c(CCC(=O)c4nc5ccccc5[nH]4)nnc3s2)c(Br)c1 | 100%
C[C@@]1(CCC#N)[C@H]2CC[C@@H]3[C@H]4[C@H](C(=O)/C=C/c5cccnc5)CC[C@]4(C#N)CC[C@@]3(C)[C@]2(C)CC[C@H]1C(=O)/C=C/c1cccnc1 | 46%
N#Cc1cc2[nH]c3ccc(OC(F)(F)F)cc3c2oc1=O | 99.8%
CC(=O)c1c(C)[nH]c(-c2nc3ccc(N4CCN(C)CC4)cc3[nH]2)c1-c1ccccc1 | 4.85% (active)
CCC(C)N(CCNc1cc(OC)cc2cccnc12)CC(C)C (stereo unspecified) | 73.9%
Cc1c(C(N)=O)sc2nc(SCC(=O)Nc3ccc(Cl)cc3)n(-c3ccccc3)c(=O)c12 | 171%
Cc1nc2scc(-c3ccc(Cl)cc3)n2c(=O)c1CCN1CCOCC1 | 99.6%
Cc1nn(-c2ccccc2)c2c1N=c1s/c(=C\c3cn(-c4ccccc4)nc3-c3ccc(Cl)cc3)c(=O)n1C(C)N2 (stereo unspecified) | 78.5%
COc1ccc(-c2n/c(=C\c3c(O)[nH]c4ccc(OC)cc34)cc3c2=Nc2ccccc2-3)cc1 | 81%
N/C(=N\c1nc2ccccc2s1)NC(=O)Nc1cccc2ccccc12 | -26.8% (active)
O=C(Cn1c[n+](CC(=O)c2ccc([N+](=O)[O-])cc2)c2ccccc21)Nc1cccc2cccnc12 | 61.9%
CO[C@H](C(=O)[C@@H](O)[C@@H](C)O)[C@@H]1Cc2cc3cc(O[C@H]4C[C@@H](O[C@H]5C[C@@H](O)[C@H](O)C(C)O5)[C@H](O)C(C)O4)c(C)c(O)c3c(O)c2C(=O)[C@H]1O[C@H]1C[C@@H](O[C@H]2C[C@@H](O[C@H]3C[C@](C)(O)C(=O)C(C)O3)[C@@H](O)C(C)O2)[C@H](O)C(C)O1 (stereo partly specified) | 2.34% (active)
O=C(Oc1cccnc1)c1ccsc1Nc1ccnc(C(F)(F)F)c1 | 25.9%
CC1(C)CC[C@]2(C(=O)N3CCOCC3)CC[C@]3(C)C(=CC[C@@H]4[C@@]5(C)C/C(=C/c6ccncc6)C(=O)C(C)(C)[C@@H]5CC[C@]43C)[C@@H]2C1 | -37.6% (active)
COc1cc(C(=O)/C=C/c2c(-c3ccc(F)cc3)nc3sc(C)cn23)cc(OC)c1OC | -34% (active)
COc1ncc(-c2ccc3ncnc(Nc4cccc(Cl)c4)c3c2)cc1NS(=O)(=O)C1CC1 | 36.7%
O=C(NOCCO)c1ccc2cncn2c1Nc1ccc(I)cc1F | 23.5%
COc1ccc([N+](=O)[O-])c(S(=O)(=O)c2ccc(Cl)cc2)n1 | 38.2%
O=C(CCCCCCCCC(=O)N/N=C\c1ccccc1O)N/N=C\c1ccccc1O | 14.8%
O=S(=O)(Nc1cc(Sc2cccc3cccnc23)c(O)c2ccccc12)c1ccccc1 | -21% (active)
Fc1ccc(C2CC(c3cccc(Nc4ccncc4)c3)=NN2c2ccccc2)cc1 (stereo unspecified) | -19.5% (active)
